Data: ChEMBL document CHEMBL4513216, “Probing the Open Global Health Chemical Diversity Library for Multistage-Active Starting Points for Next-Generation Antimalarials” (ACS Infect Dis, 2020)
Out of some 69,000 compounds screened, about 8,600 (12%) showed an effect of 50% or more. The full list was thinned out, with strong results kept by preference.

The compounds below were run on Plasmodium berghei (assay: Screen against P. berghei liver stage (PbLuc), transformed with Luciferase, at 10uM). Conditions: tested at 10 uM.
Format: functional, HepG2

SMILES	INHIBITION
CCc1ccc(CN(CCN(C)C)Cc2ccc(C)s2)nc1	22%
Cc1cc(N(C)C)nc(N2CCN(C(C)c3nc(C)no3)CC2)n1 (centres undefined)	-71.2%
COc1c(CNCCC(=O)NC2CCCCC2)c(C(C)C)nn1C	-7.81%
Cc1cccc(CC2COCCN(Cc3nccn3C)C2)n1 (centres undefined)	26.3%
CCn1cc(S(=O)(=O)N2CCN(C(=O)c3cc(Br)cs3)CC2)c(C)n1	38.3%
CC(=O)c1ccc(-n2c(C)cn(CCC#N)c2=O)cc1	5.36%
CCCn1nccc1NC(=O)c1ccc(Cl)c(N2CCNC2=O)c1	57%
O=C(NCc1ccccn1)[C@@H]1CCO[C@@H]2CCN(Cc3ccoc3)C[C@H]21	54.6%
Cc1cc(C(=O)N2CCn3cc(CN4CCCCC4)nc3C2)no1	17.1%
Cc1cc(NCCNc2ccc(C#N)cn2)nc(C)n1	-14.1%
O=C(O)CSc1nnc(-c2ccn[nH]2)n1-c1ccccc1C(F)(F)F	27.4%
CSc1nccc(NCc2cc3n(n2)CCCN(C(=O)C2CCC2)C3)n1	15.9%
CC(C(=O)Nc1ccc(N2CCCC2)nc1)n1cccn1 (centres undefined)	9.54%
COc1ccnc(NC(=O)CSCc2cccnc2)c1	36.9%
COc1cc(C)c2c(c1C)C[C@@H](C(C)C(=O)O)CC2 (some centres undefined)	10.1%
COc1ccsc1C(=O)NC1CCN(c2ccc(C#N)cc2)CC1	52.6%
Cc1ccc(NC2CCN(C(=O)Cc3c(C)nn(C)c3C)CC2)nn1	-3.547%
CC(C)c1n[nH]c(C2CN(C(=O)COCC(F)(F)F)CCO2)n1 (centres undefined)	31.6%
O=C(NC1CCN(c2ncccn2)CC1)c1cc2c(cc1O)CCCC2	55%
Cc1ccoc1CNCc1nnc2n1CCCC2C(F)(F)F (centres undefined)	47.4%
Cn1cc(N2C[C@@H]3CN(S(=O)(=O)C4CC4)C[C@@H]3C2=O)cn1	9.79%
COc1c(CNC2CCSc3ccc(F)cc32)c(C)nn1C (centres undefined)	75.2%
Cc1cc(C)n(CCN(C)Cc2c[nH]nc2-c2ccc3c(c2)OCO3)n1	26.7%
COc1ncccc1C(=O)N1CC(c2nc(-c3ccccn3)no2)C1	33.5%
c1csc(CN2C[C@H](OCC3CCOCC3)[C@H]3COC[C@H]32)n1	26.5%
COc1ccc(-c2noc(CN3CCN(c4cnccn4)CC3)n2)cc1	47%

SMILES	INHIBITION
Cc1cccc(N2CCc3ncnc(C4CC4)c3CC2)n1	-11.6%
COC[C@@]12CCC[C@@H]1CN(C(=O)N1CCCC1)C2	18.6%
Cc1ccc(O)c(C(=O)N2C[C@@H](C(=O)O)[C@H](c3ccccc3)C2)c1	19.4%
CCc1ccc(C(=O)N2CCC(c3nncn3CC)CC2)o1	28.1%
Cn1cc(CN2CCCC23CCN(C(=O)c2cccn2C)CC3)cn1	66%
O=C1CO[C@@H]2CN(CC3CC3)C[C@H]2N1Cc1cccc(F)c1	75.4%
CCn1cnnc1CNC(=O)c1cc(Cl)ccc1F	56.4%
O=C(Nc1cc(C(F)(F)F)c[nH]c1=O)N1CCSCC1	-43.6%
Cc1nn(C)cc1C1CC(=O)Nc2c1cnn2C(C)C (centres undefined)	48.4%
Cc1nn(C)c(N(C)C)c1CNCc1ccc(OCCN(C)C)cc1	27.6%
CC(C)Nc1n[nH]c2nc(C3CCN(C(=O)c4ccccn4)C3)ccc12 (centres undefined)	-7.66%
Cn1ccnc1CC1CCCN(Cc2noc(C3CC3)n2)C1 (centres undefined)	9.14%
C[C@H]1C[C@@H]2CCN(Cc3ccccn3)C[C@H]2O1	15.9%
CNc1cncc(C2CCCN2S(=O)(=O)c2ccccc2)n1 (centres undefined)	-46.6%
Cc1ncc(-c2ccnc(N3CCCCC3)n2)c(=O)[nH]1	28.6%
CS(=O)(=O)CCC(=O)NC1(c2cccc(Br)c2)CC1	5.14%
Cc1cc(NCCSc2nccn2C)n2nc(C)c(C)c2n1	24.7%
CCN(CC)c1ccc(CNC(=O)c2cccc(C)n2)cn1	16.2%
O=C(NCc1nc(C2CC2)no1)N1CCOC(c2cccc(F)c2)C1 (centres undefined)	53.6%
COCCNC(=O)[C@H]1C[C@@H]2CCN(Cc3ccoc3)C[C@H]2O1	30.1%
CC(=O)NCc1nnc2n1CCN(c1nc(C)nc3sccc13)CC2	55%
O=C(NC1CC1)[C@H]1CC[C@@H]2[C@@H](CCN2CCOCc2ccccc2)O1	10.4%
c1cncc(N2CCC(c3ccncc3)CC2)c1	26.221%
CNC(=O)CCc1cc(C2CCCCN2C(C)C)nc(C)n1 (centres undefined)	15.1%
COc1ccc(-c2noc(CN3CC(n4cc(C)cn4)C3)n2)cc1	89.5%
COc1cn(CC(=O)N2CCN(c3ccc(Cl)cc3)CC2)c(C)cc1=O	28.3%

SMILES	INHIBITION
Cc1nccn1-c1cncc(C2CCCN2Cc2ccccc2)n1 (centres undefined)	36.7%
COCc1nc(CN(CC(N)=O)C(C)C)cs1	42%
CCOc1ccc(C(=O)N2Cc3cnc(CC)nc3C2)o1	-6.83%
CN(Cc1cnn(C)c1)C(=O)NCC1CCS(=O)(=O)C1 (centres undefined)	-22.3%
NC(=O)c1c(NC(=O)C2CCCO2)sc2c1CCc1ccccc1-2 (centres undefined)	-57.9%
COC(=O)CNC(=O)N1CCN(c2nc3ccccc3n2C)CC1	10.7%
O=C(NC1CC1)C1CCN(c2snc3ccccc23)CC1	37.9%
CN(C)C(=O)N1CCC[C@]2(C(=O)N(C)C)CN(c3ccccn3)C[C@@H]2C1	-2.35%
CS(=O)(=O)CCn1ccc(NC(=O)CCc2cccc(F)c2)n1	13.8%
NC(=O)c1cccc(CCNC(=O)N2CCCC2)c1	58.1%
Cc1ccc(CN2CCCC3(CCCN3S(C)(=O)=O)C2)s1 (centres undefined)	63.8%
Cc1cc(C(=O)NC2CCN(c3ncccc3C#N)CC2)no1	5.23%
CC(=O)N(C)c1nc(CN2CCCC2c2cnn(C)c2)cs1 (centres undefined)	50.3%
Cc1nn(C)c2nc(N(C)CC3CCN(CC(C)C)C3)sc12 (centres undefined)	74.3%
Cc1nc(CN2C(=O)COC3(CCN(Cc4ccsc4)CC3)C2C)cs1 (centres undefined)	38.2%
Cc1ccccc1CSc1ncccc1C(=O)N(C)C	-13.2%
Cc1ccc(NC(=O)C(C)n2ccc(C(F)(F)F)n2)nc1 (centres undefined)	20.9%
Cc1n[nH]c(C)c1CN(C)C(C(=O)O)c1c(F)cccc1OC(C)C (centres undefined)	40.6%
CN1CCN(Cc2nnc(C3CCN(C(CO)CO)CC3)n2C)CC1	62.9%
CCOCC1CN(C(=O)C2CCOCC2)Cc2cnn(C)c21 (centres undefined)	59.9%
Cc1nnsc1C(=O)N1CC[C@H](c2ccccc2)[C@@H]2[C@H]1CCCCN2C	70.1%
Cc1nn(-c2ccccc2)cc1C(=O)N1CCCC(n2ccnc2C)C1 (centres undefined)	27.6%
COCCN1C(=O)[C@@H]2CC[C@H]1CN(S(=O)(=O)c1cccc(Cl)c1)C2	32.2%
CCCn1nccc1-c1nccnc1CC1CCN(C(C)=O)C1 (centres undefined)	7.19%
O=C1[C@H]2CN(c3ncccn3)C[C@H]2CN1Cc1ccncc1	4.71%
O=C(NCCO)C1(CC2CC(c3ccc(F)cc3)=NO2)CCOCC1 (centres undefined)	22.8%

SMILES	INHIBITION
COc1cccc(OCC2CCCN(C3CCN(C(C)=O)CC3)C2)c1 (centres undefined)	15.1%
CS(=O)(=O)c1ccc(Cl)c(NC(=O)NCCC2=CCCCC2)c1	0.818%
O=C(NC1CC1)N1C[C@H]2CN(Cc3cccc(F)c3)C(=O)[C@H]2C1	60.2%
COCCN1C(=O)[C@@H]2CC[C@H]1CN(C(=O)Cc1c(F)cccc1Cl)C2	-107%
Cc1ccc(-c2noc(C(C)(C)NS(C)(=O)=O)n2)cc1F	15.4%
CCc1nccn1CC(=O)N1C[C@@H]2CC[C@H]1CN(c1ncccn1)C2	-22.4%
CC(=O)c1c(C)nn(S(=O)(=O)c2ccccc2)c1C	49.3%
O=C1CC2(CCCNC2)C(=O)N1Cc1cccc(Cl)c1 (centres undefined)	-4.82%
CCC(CN1CCOCC1)NC(=O)Cc1c(C)[nH]c2cc(C)cc(C)c12 (centres undefined)	6.32%
O=C(Nc1ccc(-c2cnc(NCCO)nc2)cc1)[C@@H]1CCCCN1	23.4%
CCS(=O)(=O)c1ccccc1N1CCC(NC(=O)c2ccc[nH]2)CC1	18.4%
O=C(CCc1cc2n(n1)CCCN(CCc1ccccc1)C2)NC1CC1	24.1%
Cc1cc(CN2CCc3nn(C(C)C)c(=O)cc3C2)no1	35.1%
CS(=O)(=O)N1CCO[C@@H]2CCN(Cc3ccncc3)CC[C@H]21	23.6%
CCCS(=O)(=O)N1C[C@@H]2C[C@H](C(=O)N3CCOCC3)[C@H](C1)O2	-19.6%
NC1(c2nc(-c3ccccc3)cc(=O)[nH]2)CCCCC1	-10.1%
CN(C)C(=O)CCc1cncc(C2CCCN2Cc2ccccn2)n1 (centres undefined)	-1.85%
Cc1cc(N(C)C)nc(N2CCN(Cc3nccn3C)CC2)n1	-87%
CN(C)CC1(O)CCN(C(=O)Cc2ccc(Cl)c(Cl)c2)C1 (centres undefined)	39.1%
CC1(C)CN=C(N2CCN(CCCN3CCOCC3)CC2)S1	89.6%
CC(C)C1CN(c2cccc(C#N)n2)CCCN1CC1CC1 (centres undefined)	33.9%
CC(C)(C)CN1CCCC2(CCN(C(=O)c3cn[nH]c3)C2)C1 (centres undefined)	68%
CC(=O)N(C)Cc1ncn2c1CN(C(=O)CC1CC1)CCC2	-31.2%
CC(C)Oc1ncccc1CNC(=O)N1CCC(C(N)=O)C1 (centres undefined)	40.3%
CC(C)(C)c1ncc(CNCC2CCCN2c2cccnn2)s1 (centres undefined)	31.3%
Cc1nccn1C1CCCN(C(=O)CCNc2ncccn2)C1 (centres undefined)	5.03%
